{"source": "the supplement of paper PMC9897528", "note": "Unmarked numbers belong to inactive results.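 Further: conidia screened in RPMI 1640 medium under 5% CO2, growth read by spectrophotometer, medium with 0.5% DMSO serving as the untreated reference.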", "data": [{"system": "Scedosporium aurantiacum CBS 136046", "experiment": "growth inhibition relative to DMSO control (OD600); higher = more antifungal activity, active = 80 or more; extreme values may be limits of the assay", "conditions": "5 µM; 72 h; 37 °C", "values": [{"compound": "C[C@H](NC(=O)C(=O)Nc1ccccc1C(C)(C)C)C(=O)N[C@@H](CC(=O)O)C(=O)COc1c(F)c(F)cc(F)c1F", "growth inhibition": "11.6%"}, {"compound": "Cc1c(CN(C)C(=O)/C=C/c2cnc3c(c2)C(C)(C)C(=O)N3)oc2ccccc12", "growth inhibition": "19.3%"}, {"compound": "CCCC1(C2CC2)c2cc(Cl)ccc2NC(=O)N1C", "note": "(centres undefined)", "growth inhibition": "18.8%"}, {"compound": "Cc1ncc([N+](=O)[O-])n1CC(O)CN1CCOCC1", "note": "(centres undefined)", "growth inhibition": "31%"}, {"compound": "NC(=O)C(c1ccccc1)(c1ccccc1)[C@H]1CCCN(CCc2ccc3c(c2)CCO3)C1", "growth inhibition": "13.5%"}, {"compound": "Nc1nc2c(ncn2/C=C2/CC2(CO)CO)c(=O)[nH]1", "growth inhibition": "1.28%"}, {"compound": "CCNC(=O)Nc1cc(-c2ccccc2)c(-c2cncc(C(=O)O)c2)cn1", "growth inhibition": "8.53%"}, {"compound": "O=C(c1ccccc1)N1CCN(c2ccccc2NC(=O)C(Cl)(Cl)Cl)CC1", "growth inhibition": "33.8%"}, {"compound": "Nc1nc(-c2ccccc2)nc2c1ncn2[C@@H]1O[C@H](COS(=O)(=O)NC(=O)c2ccccc2O)[C@@H](O)[C@H]1O", "growth inhibition": "30%"}, {"compound": "COc1cc(Cc2cc(N)nc(N)n2)cc(OC)c1OC", "growth inhibition": "11.7%"}, {"compound": "CC(C)Nc1nc2cc(Cl)c(Cl)cc2n1[C@H]1O[C@@H](CO)[C@H](O)[C@@H]1O", "growth inhibition": "8.22%"}, {"compound": "C(=C\\c1nc2ccccc2[nH]1)/c1ccc2c(c1)OCO2", "growth inhibition": "17.1%"}, {"compound": "C[Si]1(C)CCN(Cc2cc(-c3ccc(Cl)cc3)n(-c3ccc(Cl)cc3)n2)CC1", "growth inhibition": "10%"}, {"compound": "Clc1cc(Cl)c2c(c1)CCc1ccccc1C2n1ccnc1", "note": "(centres undefined)", "growth inhibition": "80.2% (active)"}]}]}
